Reference: PubChem BioAssay AID1117361 (Southern Research Institute, 2015)
In all, about 3,600 compounds went through this assay and about 900 (25%) were called active. A selection follows. Entries with a potency or affinity are not part of this list. A number with no mark means an inactive call. The rule behind the calls is not given here.

The compounds below were run against Protein Tat (Human immunodeficiency virus type 1 group M subtype B (isolate HXB2)) (UniProt P04608) (assay: inhibitors of Tat binding to TAR RNA, dose response, counter-screen for Vif-APOBEC3G degradation inhibitor project, biochemical, fluorescence polarization, FAM-labeled TAR RNA (AID 1117361)). Settings: outcome: dose series up to 100 µM unless noted; series mostly up to 100 µM; inhibition: at the top concentration.
With `CC(C)c1ccc(-c2nc(N3CCCC3)nc3n[nH]c(N)c23)cc1` the “inhibition” value was 3.38%. `N#Cc1ccc(N2CCN(C(=O)c3cccc(F)c3)CC2)c(F)c1` was tested, and the “inhibition” value was 5.41%. `CC(C)Oc1ccc2ccccc2c1C=O` was tested, and the “inhibition” value was 21.6%. In the case of `Cc1cc(C)n2nc(SC(C)C(=O)N3CCCC3)nc2n1` (centres undefined), the outcome is reported as “inactive”. In the case of `Oc1ccc(/C=N/N=C/c2ccc(O)c(O)c2)cc1O`, the outcome is reported as “inactive”. For `Cc1nc(OCc2ccccc2)c2ccccc2n1`, the “inhibition” value was 5.41%. `COc1ccc(CCNCc2ccc(OCc3ccccc3)cc2)cc1` was tested, and the “inhibition” value was 0.33%. For `O=c1cc(CSc2ccccn2)c2ccccc2[nH]1`, the “inhibition” value was 6.08%. With `Cc1ccnc(N2CCCC(C(=O)Nc3cc(F)ccc3C)C2)n1` (centres undefined) the “inhibition” value was 3.67%. With `Cn1c(=O)c2c(ncn2CCCNC2=CC(C)(C)CC(=O)C2)n(C)c1=O` the “inhibition” value was 0.68%. For `N=C1C(c2nc3ccccc3c(=O)[nH]2)=C(O)CN1c1ccccc1`, the “inhibition” value was 5.41%. With `O=C(Nc1ccc2c(c1)OCCO2)C1CCC1` the “inhibition” value was 4.73%. In the case of `C/C(=N\OCC(=O)Nc1ccc2c(c1)OCCO2)c1ccc2c(c1)OCCO2`, the “inhibition” value is reported as 3.41%. `COc1ccc(-c2cc(C(=O)NCCCn3ccnc3)no2)cc1OC` was tested, and the “inhibition” value was 2.7%. `O=C(CSc1nnc(CCCO)n1-c1ccccc1)NCCc1ccccc1` was tested, and the outcome was “inactive”. With `CCc1ccc(N(C2C=CS(=O)(=O)C2)S(=O)(=O)c2ccc(C)cc2)cc1` (centres undefined) the outcome was “inactive”. With `O=C(c1cnn2c(C(F)F)cc(C3CC3)nc12)N1CCc2ccccc2C1` the “inhibition” value was 3.41%. `Cc1cc(F)ccc1S(=O)(=O)Nc1ccccc1C(=O)Nc1ccc2[nH]c(=O)[nH]c2c1` was tested, and the “inhibition” value was 0.68%. In the case of `CN(C)CCNC(=O)C(=O)c1c(-c2ccccc2)cc2ccccn12`, the “inhibition” value is reported as 3.3%. For `Cc1ccccc1OCC(=O)NN1Cc2ccccc2C1=N`, the “inhibition” value was 0.68%. In the case of `CCN1C(=O)c2ccccc2S(=O)c2ccc(C(=O)NC3CC3)cc21` (centres undefined), the “inhibition” value is reported as 6.08%. With `CCCCC(=O)NCCNC(=O)c1cc(OCC(F)(F)F)ccc1OCC(F)(F)F` the “inhibition” value was 2.73%. For `CC(C)NC(=O)c1cc(-c2ccco2)nn1-c1ccc(Cl)cc1`, the “inhibition” value was 21.7%. In the case of `COc1ccccc1NC(=O)N1CCCC1C(=O)NC1CCCCC1` (centres undefined), the outcome is reported as “inactive”. In the case of `Cc1[nH]c(=O)nc(NN=Cc2ccc(Cl)cc2)c1C(=O)Nc1ccc(Cl)cc1`, the outcome is reported as “inactive”. For `CN1C(=O)CSc2ccc(NC(=O)NCc3cccnc3)cc21`, the outcome was “inactive”. `O=C(Nc1nc2ccc(Cl)cc2s1)C1CCCO1` (centres undefined) was tested, and the “inhibition” value was 6.08%. `Nc1c2c(nc3ccccc13)CCC2` was tested, and the “inhibition” value was 4.09%. `COc1cc(NC(=O)c2cccs2)c(OC)cc1NC(=O)CCn1nnc2ccccc21` was tested, and the outcome was “inactive”. For `O=C(CS(=O)(=O)c1cn(Cc2ccc(F)cc2)c2ccccc12)N1CCCCC1`, the outcome was “inactive”. In the case of `O=C(N/N=C/c1ccc(OC(=O)c2cccs2)cc1)c1cccc(F)c1`, the “inhibition” value is reported as 2.7%. `O=C(Nc1ccccc1-c1nnn(CC(=O)N2CCc3ccccc3C2)n1)C1CCC1` was tested, and the “inhibition” value was 8.78%. `CC(=O)n1nc(-c2ccc(Cl)cc2)nc1NCc1ccco1` was tested, and the “inhibition” value was 2.05%. For `CNc1nc(Sc2cccc(C(F)(F)F)c2)cc(C(F)(F)F)n1`, the “inhibition” value was 2.7%. `O=C(CCN1C(=O)c2ccccc2C1=O)NCc1ccco1` was tested, and the “inhibition” value was 2.34%. For `O=C1CSC(c2nn(-c3ccccc3)cc2-c2cc3ccccc3oc2=O)N1Cc1ccco1` (centres undefined), the “inhibition” value was 26.4%. With `CCOC(=O)c1c(NC(=O)CCN2CCOCC2)sc(C)c1-c1ccccc1` the outcome was “inactive”. With `CC(=O)N1CCCc2cc(S(=O)(=O)N(C)CCC#N)ccc21` the “inhibition” value was 2.7%. In the case of `CCc1c(C)[nH]c(=S)c(C#N)c1C`, the “inhibition” value is reported as 7.5%. `O=C(NCc1ccc(F)cc1)C1CCCN1C(=O)NCc1ccccc1` (centres undefined) was tested, and the outcome was “inactive”. `CCCC(c1nnnn1CC(=O)OCC)N(Cc1cc2c(C)cc(C)cc2[nH]c1=O)C1CCCC1` (centres undefined) was tested, and the “inhibition” value was 16.4%. In the case of `O=C(c1ccco1)N1CCN=C1SCc1ccccc1F`, the “inhibition” value is reported as 6.82%. `Cc1ccccc1S(=O)(=O)Cc1ccc(C(=O)NCCCN2CCC(C)CC2)o1` was tested, and the “inhibition” value was 2.34%. With `O=C(CCCCl)Nc1nc(-c2ccc3c(c2)OCCO3)cs1` the “inhibition” value was 4.12%. With `CN(C)C(=O)c1cc(Cl)ccc1Sc1cc(Cl)ccc1Cl` the “inhibition” value was 4.77%. With `COC(C[C@H]1O[C@@H]1[C@@H](O)COCc1ccccc1)OC` the outcome was “inactive”. In the case of `N#Cc1nc(Cc2cccc3ccccc23)oc1NCc1ccc(F)cc1`, the outcome is reported as “inactive”. In the case of `Cc1nc(C(=O)N(C)C)nn1-c1cc(Cl)cc(Cl)c1`, the “inhibition” value is reported as 2.05%. For `CCC(=O)Nc1nc2ccc(NC(C)=O)cc2s1`, the outcome was “inactive”. With `CC(C)c1ccccc1N1CC(C(=O)O)CC1=O` (centres undefined) the outcome was “inactive”. `COc1cc(C2C(C(=O)c3ccco3)=C(O)C(=O)N2c2cc(C)on2)cc(Br)c1O` (centres undefined) was tested, and the “inhibition” value was 27.7%. For `COc1ccc(/C(O)=C2/C(=O)C(=O)N(c3ccccn3)C2c2ccc(F)cc2)cc1` (centres undefined), the “inhibition” value was 9.69%. `O=C(C1CCCC1)N1CCCC(Nc2ccc(F)cc2)C1` (centres undefined) was tested, and the “inhibition” value was 1.67%. With `O=C(c1cc(-c2cccs2)on1)N1CCCCC1` the “inhibition” value was 4.73%. `COc1ccccc1N1CCN(C(=O)c2cc(-c3cccs3)on2)CC1` was tested, and the outcome was “inactive”. `COc1cccc2sc(N(C)c3ccccc3)nc12` was tested, and the outcome was “inactive”. With `CC1CCN(S(=O)(=O)c2cc(Br)cc(C(=O)NC3=NCCS3)c2)CC1` the “inhibition” value was 4.05%. In the case of `C=CCNC(=O)c1ccncc1`, the “inhibition” value is reported as 2.03%. In the case of `COc1cc(/C=N/NC(=O)c2ccc(NS(=O)(=O)c3cccs3)cc2)cc(OC)c1O`, the outcome is reported as “inactive”. With `CCn1cc(C(=O)N2CCOCC2)c(=O)c2cc(S(=O)(=O)N(C)C3CCCCC3)ccc21` the outcome was “inactive”. For `CSc1cccc(NC(=O)CN(c2cc(C)ccc2C)S(C)(=O)=O)c1`, the “inhibition” value was 6.08%. With `CSc1cccc(NC(=O)C(C)C)c1` the “inhibition” value was 19%. `CCOC(=O)C1CCN(C(=O)c2ccc(Cl)c(S(=O)(=O)N3CCOCC3)c2)CC1` was tested, and the “inhibition” value was 13%. With `O=C(N/N=C/c1ccc(F)cc1)c1ccc(Br)cc1` the “inhibition” value was 13.6%. For `CSCC[C@H](NC(=O)NCc1ccccc1F)C(=O)O`, the “inhibition” value was 2.03%. For `O=C(O)c1ccccc1NS(=O)(=O)c1ccccc1C(F)(F)F`, the “inhibition” value was 1.36%. In the case of `COc1ccc(NC(=O)c2cccnc2C(=O)O)c(OC)c1`, the “inhibition” value is reported as 4.95%. With `Cc1cc(=O)[nH]c2c1c(C)nn2C1CCCC1` the outcome was “inactive”. In the case of `Cc1ccc2c(c1)c(=O)c1c3n2CCN(C(=O)CCl)C3CC1` (centres undefined), the “inhibition” value is reported as 16.4%. For `O=C(COC(=O)c1ccccc1OC(F)F)Nc1ccc2[nH]c(=O)[nH]c2c1`, the outcome was “inactive”. With `CCN(CC)C(=O)c1sc(NC(=O)c2ccc(Br)o2)c(C(=O)OC)c1C` the “inhibition” value was 5.46%. For `C=CCNC(=O)c1ccccc1Cl`, the outcome was “inactive”. In the case of `CCc1c(C(=O)NCc2ccccc2Cl)[nH]c(C)c1C(C)=O`, the outcome is reported as “inactive”. For `Nc1ccc(Sc2cc(Cl)nc(N)n2)cc1`, the “inhibition” value was 4.05%. `O=C(Cn1ccc([N+](=O)[O-])n1)N1CCCc2ccccc21` was tested, and the “inhibition” value was 2.03%. For `O=C(CSc1nc(N2CCCCC2)nc(N2CCCCC2)n1)N1CCc2ccccc21`, the outcome was “inactive”. `CCCCNC(=O)CN1C(=O)CSc2ccc(S(=O)(=O)N3CCOCC3)cc21` was tested, and the outcome was “inactive”. In the case of `CO/N=C/C(=N\Nc1ccc(OC)cc1)C(=O)c1ccc(OC)cc1`, the “inhibition” value is reported as 5.46%. For `COc1ccc(C(=O)C2CCCN(C(=O)c3cnsn3)C2)c(C)c1` (centres undefined), the outcome was “inactive”. With `CC(=O)c1ccc(-c2nnc(CCC(=O)N(C)Cc3c(C)nc4ccccn34)o2)s1` the “inhibition” value was 4.95%. For `CN(C(=O)CSc1ncnc2sccc12)C1CCCCC1`, the outcome was “inactive”. `O=C(/C=C/c1ccccc1)NC(NC(=S)Nc1cc(Cl)ccc1Cl)C(Cl)(Cl)Cl` (centres undefined) was tested, and the outcome was “inactive”. With `COC(=O)c1cccc(NC(=O)c2cccc(OC)c2)c1` the “inhibition” value was 4.05%. `COC(=O)c1ccc(NC(=O)COc2cccc(-n3cnnn3)c2)cc1` was tested, and the “inhibition” value was 6.35%. With `O=C(O)c1cccc(NCc2ccncc2)c1` the “inhibition” value was 20.9%. With `CC(=O)Nc1ccc2c(c1)Cc1cc(N3C(=O)C=CC3=O)ccc1-2` the outcome was “inactive”. For `CCOc1ccc(C2=[N+]([O-])C(C)(C)N(O)C2(C)C)cc1`, the “inhibition” value was 3.41%. With `CCCCn1nnc(NC(=O)c2ccc(-c3cccc(Cl)c3)o2)n1` the “inhibition” value was 0.68%. In the case of `CC1(C)CC(=O)c2cc(OCC(=O)NCc3cccnc3)ccc2O1`, the “inhibition” value is reported as 8.11%. With `CCOC(=O)/C(=C\c1ccccc1)NC(=O)c1ccccc1` the outcome was “inactive”. `CCOC(=O)/C(=C/c1c2ccccc2cc2ccccc12)NC(=O)c1ccccc1` was tested, and the “inhibition” value was 3.38%. In the case of `COc1ccc(S(=O)(=O)NCc2ccccn2)cc1`, the “inhibition” value is reported as 4.05%. In the case of `Cc1cccc(C)c1NS(=O)(=O)c1c(C)[nH]c(=O)[nH]c1=O`, the “inhibition” value is reported as 6.14%. With `COc1ccc(CNc2ncnc(N)n2)cc1` the “inhibition” value was 5.41%. With `CC(C)CC(NC(=O)CCl)c1ccccc1` (centres undefined) the outcome was “inactive”. For `CCCC(=O)Nc1ccccc1NC(C)=O`, the “inhibition” value was 4.05%. In the case of `CCN(CC)C(=O)CSCC(=O)Nc1ccccc1`, the “inhibition” value is reported as 2.03%. For `CCOC(=O)c1ccc(NC(=O)CSc2nnc(Cc3cccs3)n2C)cc1`, the “inhibition” value was 4.77%. With `O=C(c1c(F)cccc1F)N(Cc1ccccn1)C1CCCC1` the outcome was “inactive”. In the case of `O=C(CCn1c(=O)c2ccccc2n(CC(=O)NCCC2=CCCCC2)c1=O)NCc1ccco1`, the “inhibition” value is reported as 16.4%. `O=C(NCCc1ccc(Cl)cc1)C1CCN(C(=O)c2sccc2-n2cccc2)CC1` was tested, and the “inhibition” value was 10.2%. With `COc1cc(C(O)P(=O)(OCC(C)C)OCC(C)C)cc(OC)c1OC` (centres undefined) the outcome was “inactive”. With `Cc1ccc(CNC(=O)C2c3ccccc3C(=O)N3CCc4ccccc4C23)o1` (centres undefined) the “inhibition” value was 10.9%. For `CN1CCN(C(=O)c2ccc(N(C)S(=O)(=O)c3cccs3)cc2)CC1`, the outcome was “inactive”. In the case of `Cc1ccc(CSC2=Nc3sccc3C3=NC(=O)CN23)cc1`, the “inhibition” value is reported as 25.9%. In the case of `COCC(=O)NCCc1nc2ccccc2[nH]1`, the “inhibition” value is reported as 2.03%. With `COCCn1c(N2CCN(c3ccc(OC)cc3)CC2)nc2c1c(=O)[nH]c(=O)n2C` the outcome was “inactive”. `CCCn1c(NC(=O)c2ccco2)nc2ccccc21` was tested, and the outcome was “inactive”. In the case of `CCn1c(=N)n(CC(=O)c2ccc(OC)cc2)c2ccccc21`, the outcome is reported as “inactive”. In the case of `CC(=O)c1sc(NC(=O)C2CCN(C(=O)c3ccccc3C)CC2)nc1-c1ccccc1`, the “inhibition” value is reported as 19%. With `COc1ccc2oc(C(F)(F)C(F)(F)F)cc(=O)c2c1` the “inhibition” value was 8.87%. For `O=C(CN1CCC(NC(=O)c2cccc(F)c2)CC1)NCc1ccccc1F`, the “inhibition” value was 13.6%. In the case of `CCN(CC)C(=O)CN1C(=O)C2(NC(=O)c3ccccc3N2)c2ccccc21` (centres undefined), the outcome is reported as “inactive”. In the case of `Cc1ccc(OC(=O)COc2ccccc2)c(-n2nc3ccccc3n2)c1`, the “inhibition” value is reported as 1.36%.
